Assay outcomes deposited in PubChem BioAssay by several laboratories.
A selection: hits, their analogues and other compounds. The true share with any hit is near 3%.
DAGLB inh – blocks human DAGLB lipase activity; AID 504411; 0.059% of 340,000 active; Q8NCG7; inhibition, % at 5.17 µM; HEK293T DAGLB membrane lysate, EnzChek fluorogenic substrate; in the data active = inhibition above about 34%;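 also: 0% = enzyme with vehicle and 100% = wells lacking enzyme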
PAFAH1B2 inh – blocks human PAF acetylhydrolase 1b catalytic subunit 2. recombinant PAFAH1B2, FP-rhodamine activity probe, fluorescence polarization. inhibition, % at 3.39 µM. 1.2% of 340,000 active. AID 492953;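 active = inhibition above the mean of all tested compounds plus 3 SD, cut at about 24% in these data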;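 also: 0% = enzyme with DMSO and 100% = wells lacking PAFAH1B2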
Target sequence (P68402 whole entry, looked up): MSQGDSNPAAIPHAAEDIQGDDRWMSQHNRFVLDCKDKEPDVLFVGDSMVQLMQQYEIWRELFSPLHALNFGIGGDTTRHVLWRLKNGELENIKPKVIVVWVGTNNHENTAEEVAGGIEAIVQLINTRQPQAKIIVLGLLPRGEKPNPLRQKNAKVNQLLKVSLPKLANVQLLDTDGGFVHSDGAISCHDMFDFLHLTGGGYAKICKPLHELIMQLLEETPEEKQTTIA
ATG4B inhibitor – ATG4B (human) cysteine protease inhibition. Q9Y4P1. ATG4B cleavage of LC3-PLA2, NBD-HPC fluorescence, 1 h. inhibition, % at 8.33 µM. 0.51% of 340,000 active; in the data active = inhibition above about 40%
pPAFAH inh – pPAFAH (human) enzyme inhibition | Q13093 | recombinant pPAFAH, FP-rhodamine probe fluorescence polarization | inhibition, % at 3.39 µM | 1.5% of 330,000 active | AID 463082;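 active = inhibition above the mean inhibition across the screen plus 3 SD, cut at about 25% in these data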;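 also: inhibitors block binding of the rhodamine activity-based probe so polarization drops; 0% = enzyme with DMSO and 100% = wells lacking pPAFAH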
PAFAH2 FP inh – inhibitors of human PAFAH2 | Q99487 | recombinant PAFAH2, FP-rhodamine activity probe, fluorescence polarization | inhibition, % at 3.39 µM | 0.99% of 340,000 active | AID 492956;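 active = inhibition above the mean over all tested compounds plus 3 SD, cut at about 30% in these data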;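 also: inhibitors block probe labeling of enzyme so polarization drops; 0% = enzyme with DMSO and 100% = wells lacking PAFAH2 protein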
PAFAH1B3 inh – inhibitors of human PAFAH1B3; recombinant PAFAH1B3, FP-rhodamine probe, fluorescence polarization; inhibition, % at 3.39 µM; 0.28% of 340,000 active; AID 492972;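 active = inhibition above the screen-wide average of all tested compounds plus 3 SD, cut at about 25% in these data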;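 also: 0% = enzyme with DMSO only and 100% = wells lacking PAFAH1B3 protein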
Target sequence (Q15102 whole entry, looked up): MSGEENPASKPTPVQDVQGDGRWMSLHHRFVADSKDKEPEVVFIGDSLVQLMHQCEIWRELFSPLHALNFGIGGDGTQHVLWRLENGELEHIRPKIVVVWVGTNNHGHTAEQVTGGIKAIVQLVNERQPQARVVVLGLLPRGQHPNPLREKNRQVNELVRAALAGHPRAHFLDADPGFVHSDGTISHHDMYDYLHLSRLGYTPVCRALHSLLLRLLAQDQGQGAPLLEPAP
pPAFAH FP conf – confirmation of human plasma PAF acetylhydrolase (pPAFAH) inhibitors. recombinant pPAFAH, FP-Rh probe fluorescence polarization. shares compounds with pPAFAH inh. 72% of 2,300 active. inhibition, % at 3.39 µM;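 active = mean inhibition of the triplicate above the hit cutoff set for the earlier primary screen, cut at about 25% in these data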;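 also: 0% = enzyme with DMSO and 100% = wells lacking pPAFAH enzyme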
* marks the source's active call; other numbers are inactive results; i = inactive; / = not tested or not shown.

SMILES	DAGLB inh	PAFAH1B2 inh	ATG4B inhibitor	pPAFAH inh	PAFAH2 FP inh	PAFAH1B3 inh	pPAFAH FP conf
Cc1ccc(C(=O)CN(CCCC(N)=O)C(=O)c2ccncc2)cc1	0	9	4	2	-4	4	/
COc1cccc(COC(=O)C2CCN(S(=O)(=O)c3ccc(C)cc3C)CC2)c1OC	-12	-2	-3	14	3	-2	/
Cc1ccc(C(=O)OCC(=O)N2CCCc3ccccc32)cc1C	-9	3	20	/	19	-1	/
O=S(=O)(c1ccc2nc(-c3ccco3)c(-c3ccco3)nc2c1)N1CCOCC1	3	11	14	43*	21	12	13
CC(=O)Oc1ccc2c(c1)Oc1cc(OC(C)=O)ccc1C21OC(=O)c2ccccc21	i	110*	i	99*	124*	129*	90*
O=[N+]([O-])c1ccc(O)c(/C=N/n2c(CO)nc3ccccc32)c1	7	9	1	1	5	10	/
O=C(OCc1nnc(-c2ccccc2)o1)c1ccc(Br)o1	-6	2	-5	10	9	-4	/
COc1ccc(OCC(=O)OC2CCCN(C)C2)cc1 (stereo not drawn)	-1	-2	-2	4	1	0	/
Cc1ccc(CONS(=O)(=O)c2cc(C)ccc2C)cc1	-8	18	3	9	12	-3	/
CCOC(=O)Cn1c(=O)oc2cc(S(=O)(=O)Nc3ccc(N(CC)CC)cc3C)ccc21	2	5	-2	55*	2	-2	53*
CCC(C)[C@H](NC(=O)C1CC(=O)N(c2ccc3c(c2)OCO3)C1)C(=O)NC1CCCCC1 (stereo partly drawn)	-1	-3	19	-4	-5	0	/
Cc1ccccc1C(=O)NNC(=O)CCCCC(=O)NNC(=O)c1ccccc1C	-4	4	-3	0	5	6	/
COc1ccc([C@H]2C[C@H](n3cc(C4CC4)nn3)[C@@H](O)CN2C(=O)C2CCCCC2)cc1	1	/	/	/	/	/	/
Cc1cc(C(=O)N/N=C2\CC(=O)c3ccccc32)c(C)n1-c1ccc(F)cc1	7	2	2	42*	1	14	32*
COc1ccc(N(CC(=O)Nc2cc(C)ccc2OC)S(=O)(=O)c2c(C)noc2C)cc1	1	0	-1	45*	1	4	8
CCCSc1nnc(NC(=O)CSc2sc3c(O)cc(=O)[nH]c3c2C#N)s1	21	16	30	43*	37*	15	/
C/C(=N\NC(=O)c1cc2ccccc2cc1O)c1cccs1	-3	6	2	52*	9	16	4
O=c1c(-c2ccc(O)cc2)coc2cc(OC3OC(CO)C(O)C(O)C3O)cc(O)c12 (stereo not drawn)	5	8	-6	-5	-6	2	/
CC(C)=CCc1c(O)c(CC=C(C)C)c2c(c1O)-c1cc(O)c(O)cc1CC2	/	/	/	76*	/	/	56*
O=C(CCN1C(=O)c2ccccc2S1(=O)=O)Nc1ccc(C(=O)O)cc1	-1	4	-2	0	-2	-6	/
Oc1ccc(-c2csc(-c3ccccc3)n2)cc1O	6	0	-11	45*	0	1	59*
COc1cc(C(=O)NCCCN2CCCC2=O)cc(Br)c1OCc1ccccc1	-1	-1	-2	79*	-11	-7	9
COc1cc(/C=N/NC(=O)c2ccc(CN3C(=O)c4cccc5cccc3c45)cc2)cc(OC)c1O	-6	9	-27	38*	-14	19	20
O=[N+]([O-])c1cccc(NC(=S)Nc2nc(-c3ccccc3Cl)cs2)c1	0	8	21	39*	-37	8	23
COc1ccc(NC(C)=O)cc1S(=O)(=O)N1CCN(C/C=C/c2ccccc2)CC1	2	4	5	3	-5	-1	/
SMILES	DAGLB inh	PAFAH1B2 inh	ATG4B inhibitor	pPAFAH inh	PAFAH2 FP inh	PAFAH1B3 inh	pPAFAH FP conf
COCCn1c(=O)[nH]c(=O)c2c1nc(-c1cc(Br)c3c(c1)OCO3)n2Cc1ccccc1	4	-2	-8	8	11	3	/
Cc1ccc(NC(=O)c2ccccc2)cc1C	-1	-3	-14	-4	-7	-4	/
O=C1/C(=C\c2cccc([N+](=O)[O-])c2O)SC(=S)N1Cc1ccccc1	20	-1	47*	35*	2	-12	77*
Cc1cc(C)c(Nc2ncnc(N)n2)c(C)c1	-1	3	-7	1	4	-4	/
Cc1cc(Br)c(S(=O)(=O)NCc2cccnc2)cc1C	1	8	-6	49*	-12	13	5
CSCC[C@H](N)C(=O)NC[C@H]1CC[C@H](C(=O)N[C@@H](Cc2ccccc2)C(=O)O)CC1	-1	2	1	4	-4	1	/
CC(C)(C)c1ccc(O)c(N=Cc2cc3c(cc2[N+](=O)[O-])OCO3)c1	0	2	8	41*	5	12	15
COc1cc(CNC(C)c2ccccc2)cc(Br)c1OCc1ccccc1 (stereo not drawn)	-9	0	2	5	-2	-3	/
COCc1cc(=O)n2[nH]c(-c3ccsc3-n3c(C)ccc3C)cc2n1	1	8	-1	46*	54*	16	19
Cc1ccc(NS(=O)(=O)c2ccc(Cl)c(N=Nc3c(O)[nH]c(=O)[nH]c3=O)c2)cc1Cl	14	16	-1	89*	41*	26*	89*
CCCC1=NN2C(=N)/C(=C\c3ccc(SCc4ccco4)o3)C(=O)N=C2S1	14	-17	38	60*	-21	-100	61*
COc1cccc(N=Nc2ccc(O)c3ncccc23)c1	26	6	-4	60*	5	9	25*
CSc1cccc(NC(=O)CCCNC(=O)c2ccc(Cl)cc2)c1	-3	11	3	0	8	2	/
COc1cc2c(cc1OC)C(c1ccccc1C)CC(=O)N2 (stereo not drawn)	1	3	3	67*	1	6	3
COC(=O)c1ccc(N/C(=N/S(=O)(=O)c2ccccc2)c2ccccc2)cc1	-2	2	-2	3	22	5	/
C/C(=N\NC(=O)c1cc2ccccc2cc1O)c1ccc(C)o1	-4	10	-1	41*	4	4	5
Cc1cn(CC(=O)N(C)Cc2ccco2)c(=O)[nH]c1=O	-3	0	/	/	-5	0	/
O=C(c1ccoc1)N1CCCC(Nc2ccc(F)c(F)c2)C1 (stereo not drawn)	0	3	-1	-1	-1	4	/
